Data reported in PubChem BioAssay (NCI).
About 79,000 compounds went through this panel and 15% of them were active in at least one assay; those are over-represented in the sample as a whole. The source made the active and inactive calls. Rule as the data show it: active = growth inhibition above about 70%; inactive = the rest.

Legend:
[1] = NCI Yeast Anticancer Drug Screen. Data for the rad50 strain (AID 155);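 also: 0% = growth of vehicle-only cultures of the same strain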; conditions: S. cerevisiae rad50 strain growth inhibition; at 50.0 µM; hits give high values
Method in brief: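 Growth of the mutant yeast was measured after compound exposure and referenced to vehicle-treated cultures.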

[2] = NCI Yeast Anticancer Drug Screen. Data for the mec2-1 strain (AID 157); conditions: S. cerevisiae mec2-1 strain, at 50.0 µM, hits give high values
Method in brief: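 Compounds were applied to mec2-1 yeast cells. Their growth was then compared with that of vehicle-treated cultures to give growth inhibition.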

[3] = NCI Yeast Anticancer Drug Screen. Data for the sgs1 mgt1 strain (AID 161);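 also: 0% = growth of cultures given vehicle only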; conditions: S. cerevisiae sgs1 mgt1 strain, at 50.0 µM, hits give high values
Method in brief: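 Growth of a repair-deficient yeast mutant was monitored after compound treatment and expressed as inhibition relative to vehicle-treated cultures.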

[4] = NCI Yeast Anticancer Drug Screen. Data for the cln2 rad14 strain (AID 165);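 also: 0% = growth equal to vehicle treated cultures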; conditions: S. cerevisiae cln2 rad14 strain, at 50.0 µM, hits give high values
Method in brief: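 Strain: cln2 rad14 yeast, altered in cell cycle control and DNA damage repair. Read-out: growth inhibition vs vehicle.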

[5] = NCI Yeast Anticancer Drug Screen. Data for the bub3 strain (AID 167); conditions: S. cerevisiae bub3 mutant strain, at 50.0 µM, hits give high values
Method in brief: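 Whole-cell yeast assay. The mutant strain was incubated with compounds, and growth inhibition was determined by comparison with vehicle-treated cells.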

[6] = NCI Yeast Anticancer Drug Screen. Data for the mlh1 rad18 strain (AID 175); conditions: S. cerevisiae mlh1 rad18 strain growth inhibition; at 50.0 µM; hits give high values
Method in brief: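 A repair-deficient yeast strain is exposed to test compound, and growth is scored relative to vehicle-treated controls.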

Measured: growth inhibition

O=[N+]([O-])c1ccc2c(c1)Cc1cccc([N+](=O)[O-])c1-2
inactive: [1] 2% | [2] -2.1% | [3] 0.25% | [4] -21.9% | [5] -5.9% | [6] 9.5%

O=C1C2CCSCN2C(=O)N1c1ccccc1 (stereo unspecified)
inactive: [1] -41.9% | [2] -14.9% | [3] -7.75% | [4] -15.9% | [5] -1.15% | [6] -19%

CCCCCCC1CCC(O)CC1 (stereo unspecified)
inactive: [1] 22.6% | [2] 2.95% | [3] -8.05% | [4] -0.15% | [5] 12.3% | [6] 41.1%

Cc1ccc(NC(=O)OCC2CC3C=CC2C3)cc1NC(=O)OCC1CC2C=CC1C2 (stereo unspecified)
inactive: [1] -21.2% | [2] -14.3% | [3] -14.8% | [4] -6.8% | [5] -3.25% | [6] 3.7%

c1ccc(SSc2ccc3ccccc3c2)cc1
inactive: [1] 22.4% | [2] 39.1% | [3] 32.6% | [4] 24.6% | [5] 31.4% | [6] 28.3%

CNC(=O)N(CC1CCCCC1)c1nc2c(=O)n(C)c(=O)[nH]c2s1
inactive: [1] -4.75% | [2] -5.9% | [3] -1% | [4] -22.7% | [5] -4.25% | [6] -3.6%

CN(C)c1nc(-c2ccccc2)c(Cc2ccccc2)c(=O)o1
inactive: [1] -1.9% | [2] -4.15% | [3] 20.5% | [4] -4.25% | [5] 7.25% | [6] 7.8%

CCC(CC)C(=O)NCC(=O)NO
inactive: [1] 2.25% | [2] 2.85% | [3] 1% | [4] -36% | [5] 0.6% | [6] 9.15%

NC1=NCC(c2ccccn2)C1c1ccc(F)cc1 (stereo unspecified)
inactive: [1] -11.9% | [2] -34.9% | [3] 1.1% | [4] 7.75% | [5] -18.7% | [6] -14%

NC(=O)C(CO)NC(=O)c1ccc[n+](Cc2ccccc2)c1 (stereo unspecified)
inactive: [1] 5.3% | [2] -1.6% | [3] -1.2% | [4] -4.5% | [5] 0.15% | [6] 27.9%

O=S(=O)(O)c1ccc(O)c2ncccc12
inactive: [1] 20.2% | [2] 16.4% | [3] 23.6% | [4] 21.4% | [5] 12.1% | [6] 25.9%

O=C1c2ccccc2C(=O)N1C1CCCCC1
inactive: [1] 7.15% | [2] 35.9% | [3] 22.4% | [4] -4.25% | [5] 56.4% | [6] -16.6%

Cc1cc(Cl)c(Cl)cc1NC(=O)C(Br)C(Br)c1ccccc1 (stereo unspecified)
inactive: [4] 68.7%
active: [1] 75.8% | [2] 71.3% | [3] 74.3% | [5] 78.5% | [6] 82.2%

CN(C)c1ccc(/C=N/NC(=O)NN)cc1
inactive: [1] 6.2% | [2] -12.3% | [3] -23.3% | [4] -2.85% | [5] -2.15% | [6] -15.9%

CCCCCCC(=O)/C=C/c1ccccc1Cl
inactive: [1] -12.2% | [2] -29.6% | [3] -1.35% | [4] 10.3% | [5] 15.1% | [6] 10.1%

CC#CC(O)(C(=O)OCCCN(C)C)C1CCCCC1 (stereo unspecified)
inactive: [1] 12.4% | [2] 3.55% | [3] 3.85% | [4] 2.25% | [5] 8.3% | [6] 9.25%

COc1cc(/C=C/C(=O)c2sc(NNC(C)=O)nc2C)ccc1O
inactive: [1] 15.6% | [2] 6.85% | [3] 19.3% | [4] 23.1% | [5] 18.8% | [6] 27.1%

CC(=O)NCCNC(=O)c1ccc(C)c(OCc2ccccc2)c1[N+](=O)[O-]
inactive: [1] 7% | [2] 11.7% | [3] -1% | [4] -26.2% | [5] -1.6% | [6] 4.45%

O=C1OI(=O)(O)c2ccccc21 (stereo unspecified)
inactive: [1] -4.35% | [2] -5.95% | [3] -7.5% | [4] -36.6% | [5] 5.2% | [6] 2.5%

c1ccc(Cn2nnc(-c3ccccc3)n2)cc1
inactive: [1] 19.3% | [2] 8.45% | [3] 5.3% | [4] -10.3% | [5] 32.9% | [6] 18.4%

CC1=C(CCC(C)CO)OC2CC3C4CC=C5CC(O)CCC5(C)C4CCC3(C)C12 (stereo unspecified)
inactive: [1] 19.1% | [2] -0.65% | [3] 43.4% | [4] 9.95% | [5] 6.3% | [6] 0.85%

C/C=C/C=N/SC(c1ccccc1)(c1ccccc1)c1ccccc1
inactive: [1] 9.35% | [2] -7% | [3] -5.05% | [4] 4.45% | [5] -26.1% | [6] 13.6%

Fc1ccc(C=C2c3ccccc3-c3ccccc32)cc1
inactive: [1] 11.7% | [2] 4.5% | [3] 18.4% | [4] 39.2% | [5] 11.7% | [6] -3.6%

CC(C)COC(=O)c1ccc(NC(=O)CN2CC(C)OC(C)C2)cc1 (stereo unspecified)
inactive: [1] 43.8% | [2] -10.4% | [3] 61.9% | [4] 56.5% | [5] 7.95% | [6] 47%

S=C(NCc1ccc(Cl)c(Cl)c1)Nc1ccccc1
active: [1] 98% | [2] 99.2% | [3] 99% | [4] 98.2% | [5] 97.3% | [6] 98%

Clc1ccc(OCCBr)cc1
inactive: [1] 39.2% | [2] 27.9% | [3] 29.4% | [4] 19.9% | [5] 3.8% | [6] 25.6%

CC(=N\[O-])/C(C)=N/O.CC(=N\[O-])/C(C)=N/O.CCCc1ccncc1.[Cl-].[Cl-].[Rh+3]
inactive: [1] -9.2% | [2] -34% | [3] -29.4% | [4] 13.7% | [5] -44.6% | [6] 3.9%

COc1ccc(/C=N/n2cnc3c(c2=O)SC(=C(C#N)C#N)N3c2ccccc2)cc1
inactive: [1] -5.4% | [2] -35.5% | [3] -15.6% | [4] -16.1% | [5] -19.5% | [6] -41%

CCOC(=O)Cc1cccnc1
inactive: [1] -27.6% | [2] -40% | [3] -14.1% | [4] 16.5% | [5] -12.2% | [6] -3.4%

COc1n[nH]c(N)n1
inactive: [1] 8.3% | [2] 12.8% | [3] 3.8% | [4] 22.8% | [5] 25.6% | [6] 20.2%

N#Cc1c2c(c(-c3cccs3)n(C3OC(CO)C(O)C(O)C3O)c1=S)CCc1ccccc1-2 (stereo unspecified)
inactive: [1] 10.7% | [2] -9.55% | [3] -3.35% | [4] -20.4% | [5] 0.8% | [6] 1.6%

C[n+]1ccccc1/C=C/c1csc2ccccc12
inactive: [1] -0.85% | [2] 5.35% | [3] 4.75% | [4] -11.8% | [5] -0.6% | [6] -3.8%

NC(=S)N/N=C\c1nccc2ccc(N)cc12
inactive: [1] 36% | [2] -0.8% | [3] 3.1% | [4] -46.8% | [5] -5.8% | [6] 4.9%

CC1(C)CN(CCO)C(C)(C)CN1CCO
inactive: [1] 13.4% | [2] 7.35% | [3] 7.2% | [4] 12.4% | [5] -27.7% | [6] -10.1%

CC(=O)c1c(C)[nH]c(C(=O)O)c1C
inactive: [1] 24.7% | [2] 4.3% | [3] 8.75% | [4] -14.4% | [5] 5.35% | [6] 16.6%

COc1cc2c(SCCN(C)C)nc3ccccc3c2c2ccccc12
active: [1] 89.9% | [2] 92.3% | [3] 90.8% | [4] 87.8% | [5] 91.5% | [6] 89.1%

CC(C)(C)Nc1ccc([N+](=O)[O-])cc1[N+](=O)[O-]
inactive: [1] 26.4% | [2] -21.9% | [3] 6.6% | [4] 7.95% | [5] 25.2% | [6] -10.7%

CN=C(NN(C)C)c1ccc(NC(=O)c2ccc(C(=O)Nc3ccc(C(=NC)NN(C)C)cc3)cc2)cc1
inactive: [1] 8.4% | [2] 7.65% | [3] 10.8% | [4] 10.1% | [5] -13.8% | [6] 13.9%

CCCCCCC(C)C(CC)(C(=O)OCC)C(=O)OCC (stereo unspecified)
inactive: [1] -16.1% | [2] 6.55% | [3] -0.2% | [4] 12.1% | [5] -14.3% | [6] 7.65%

CC[n+]1[b-](C(C)(C)C)n(/N=C/C(C)(C)C)[b-](C(C)(C)C)[n+]1CC
inactive: [1] 0.7% | [2] -13.2% | [3] -19.9% | [4] 20.4% | [5] -11.2% | [6] 4.95%

CSCCC(NCc1c(O)ccc2c(-c3ccccc3)cc(=O)oc12)C(=O)O (stereo unspecified)
inactive: [1] -23.3% | [2] -20.5% | [3] -30.1% | [4] -1.5% | [5] -2.95% | [6] -31.2%
